The supplement of paper PMC12632987

T1: USP38, Q8NB14
T1 chain: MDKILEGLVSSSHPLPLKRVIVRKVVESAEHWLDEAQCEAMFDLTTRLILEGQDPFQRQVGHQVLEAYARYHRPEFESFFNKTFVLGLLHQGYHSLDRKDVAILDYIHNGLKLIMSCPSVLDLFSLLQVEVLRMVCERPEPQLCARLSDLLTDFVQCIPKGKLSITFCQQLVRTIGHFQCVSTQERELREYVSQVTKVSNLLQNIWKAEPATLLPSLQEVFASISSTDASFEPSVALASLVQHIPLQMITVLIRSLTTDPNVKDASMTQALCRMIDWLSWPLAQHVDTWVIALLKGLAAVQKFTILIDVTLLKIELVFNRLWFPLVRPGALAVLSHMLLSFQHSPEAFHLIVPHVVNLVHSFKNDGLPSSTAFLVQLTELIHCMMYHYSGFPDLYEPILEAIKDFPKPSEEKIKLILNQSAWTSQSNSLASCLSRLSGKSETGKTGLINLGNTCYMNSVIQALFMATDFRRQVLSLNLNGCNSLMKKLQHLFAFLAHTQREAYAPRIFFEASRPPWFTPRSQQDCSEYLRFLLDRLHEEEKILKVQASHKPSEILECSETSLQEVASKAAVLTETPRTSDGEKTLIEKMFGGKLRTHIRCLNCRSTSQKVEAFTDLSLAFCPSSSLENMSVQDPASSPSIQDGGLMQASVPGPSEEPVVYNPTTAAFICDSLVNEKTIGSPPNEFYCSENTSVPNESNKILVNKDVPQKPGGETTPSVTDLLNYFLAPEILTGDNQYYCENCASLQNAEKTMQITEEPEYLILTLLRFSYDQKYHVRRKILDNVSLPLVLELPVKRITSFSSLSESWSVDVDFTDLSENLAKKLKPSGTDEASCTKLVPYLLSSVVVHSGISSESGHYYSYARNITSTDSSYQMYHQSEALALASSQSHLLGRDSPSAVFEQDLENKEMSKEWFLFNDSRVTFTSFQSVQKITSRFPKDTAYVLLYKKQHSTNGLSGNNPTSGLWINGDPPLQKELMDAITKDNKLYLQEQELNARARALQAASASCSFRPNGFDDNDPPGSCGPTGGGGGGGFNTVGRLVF

B1: usp_38_diff_out_14_2_78 (protein)
chain: MEEKVKKLKEEIEKLLEEAKKLLEEAKKLLKEGDELAEEVLEKLDKAFDKLGELAKLLRELRELDPSQRAFVKEMTKKANELIDELTELRTEALLILAER
B2: usp_38_diff_out_14_2_116 (protein)
chain: AVEEIKAATDATLATLAAATAALAELKKRVEADPSLAEEARAEAFAAWDAAADAVGALNRLMEANREHRAERKEATAKINAALTTLTAALTETLEAAAAA
B3: usp_38_diff_out_13_93_72 (protein)
chain: SAEEEIEKILKEVEEEAEKELEELEKEVAAGRLTVEEVLRRAGELFSYIVKKHQEIEKIAKENGLEALLKEATEKVNELINKVTERVTAMLERVAARQLA
B4: usp_38_diff_out_14_2_102 (protein)
chain: AEAEIEKATEETLAVLEEAIKKFEELEKEVEEDPSKAEEAFERILEEWDRAADAVGALARLLEAHPEVRETRKKAVAEVNEALTRLTEKATRALEKAAEA
B5: usp_38_diff_out_13_93_73 (protein)
chain: DPAEELRREAEELIEELRRRTDELVARLEAGEITIEEALARFSELMDEAAERLRELIARAEALGLEALAREIRRRVLEAMVEATERLGAALERAAEREAA
B6: usp_38_diff_out_14_2_101 (protein)
chain: AEEEIKKKKEETLKKLEEGIERLKKLKEEVKKDPSLAEKARKEAFEIHDEVADKVGELHKLILKNPELKELNKKAIKEVNEKLTEFTEALLEALEEAAAA
B7: usp_38_diff_out_14_2_111 (protein)
chain: AKEELEKATKETLEVLKEATKLAKELKEEVKKDPSKAEEARKKLFEAHDKAGDAVGELNKLILENKELRELNKKATEEVNKAITEYTKATLEALETIAEA
B8: usp_38_diff_out_14_2_121 (protein)
chain: AKEELEKATKKALETLDKALEEAKRLKEEVKKDPSKAEEAFKRLREAWDKAADAVGELNKLMLEHKEEKETIKEATEKVNKKITELTKATLEALEEAAKA
B9: usp_38_diff_out_14_2_114 (protein)
chain: GEAEIKAATAETLAVLEEAIKKLKELTERVKADPSKAEEARKEAFEAWDKAADAVGALRKLMEAHREHRAEIKEATAKVNEAITKLTEALTETLELAAEA
B10: usp_38_diff_out_13_93_75 (protein)
chain: SLEDEAAALLAEIRAEAEALAAELEALAEAGKITIEEVLERTSALVDRIAERTRAMVARLRAAGLEALARRLEEEVNRILLDLTERVGRILERLAEREAA
B11: usp_38_diff_out_14_2_115 (protein)
chain: AVEELKKKTEETLKVLDEAIKKLKELTERVKKDPSTAEEAVKEAFKAWDKAADAVGELNKLILANREHRAENKEATKKVNEKITELTKALTEALTLAAEA
B12: usp_38_diff_out_13_93_70 (protein)
chain: SAEEKIKKLIEETKEKAKKKLEEMEEKVEAGELDVEEVLEEYSELMKYIVETHNEIEKLAKENGLEELLKEANKEFNELINETTEKVTEMLEKVAERQLA
B13: usp_38_diff_out_14_2_112 (protein)
chain: AKEELEKKKEETLKTLEEAIKKAKELKKEVEKDPSKKEEAFKELRKKHDEAADKVGELNKLILENKELRELNKKVTEEVNEKIKEYTEAVLEALEKIAEA
B14: usp_38_diff_out_13_93_77 (protein)
chain: SLEEKAKALLAEIEARAKALLEELEELAERGEITIEEVLERSSALFDEIAAETRAMVAELEAAGKKALAEELKKKVNEIILDATEGIGKILERLAEREAA
B15: usp_38_diff_out_14_2_122 (protein)
chain: AEAELEAAAAATKATLEDAIKRVKELLEEVKKDPSKAEEALKELRRLWDEAADAVGALARLMEAHRELRALRKRITAEVNALITEFTEAVLELLEEIAEA
B16: usp_38_diff_out_14_2_117 (protein)
chain: GEEEIKKATEETLKVLKEAIKKLKELKKRVEEDPSKAAEATEEAFRAWDKAADAVGALNKLLEAHKEHREENKKATKEVNKAITELTEALTELLTAAAEA
B17: usp_38_diff_out_14_2_119 (protein)
chain: AKAEIAKATAATLATLAAAIKKAKELTKKVKADPSLKEKARAELDKAWDAAGDAVGALNTLLLANKDLKAENKKATAATNAAITELTKTYTEALEAIEEA
B18: usp_38_diff_out_13_93_76 (protein)
chain: TLEEKAEALLAEIRKRAEELLKELKKLAEEGKITIEEVLERSSKLFDEIAERTRAMVAELRAAGKEALAERVEKEVNEIILKATEGVGKILEFLAEKEAA
B19: usp_38_diff_out_14_2_120 (protein)
chain: AVEEIKKATDDTLAKLDAAIAAAKALTAQVKADPSLKEQARAALNAAWDAAGDAVGALNKLLEANKEEKATNKEATAKTNAAITELTAAVLDALTTIEEA
B20: usp_38_diff_out_13_93_71 (protein)
chain: STEEEIERLVEEAEERARRELEEMREEVEAGKLNVEEVLERSSELFRWLVEKYNEIKKLAKEAGLEELLKEAEERFNELINKATEEVTEMLEKVAERELA
B21: usp_38_diff_out_13_93_74 (protein)
chain: DLEARVEALLAAQEAEADALAAELAARAAAGEITVEEILERSSALADRIAEETRRAVAELEAAGEAALARRLRERTAEILLRLTERVGAILEELAAREAA
B22: usp_38_diff_out_14_2_106 (protein)
chain: GEEEIKKATEETLKAIKEAIEKAKELKEKVKKDPSLAEEARKELFEAHDKVGDKVGALAKLIEEHKEYRETNKKAVKEVNEALKEYTEAVLELLEEIAEA
B23: usp_38_diff_out_14_2_100 (protein)
chain: GEEELKAATDATLKTLDAAIKEAKELKKEVEEDPSKAEEARKRLFEAWDKAADAVGALAKLMEEHKELRELNKEAVEKVNKRITELTKVALEALELAAKA
B24: usp_38_diff_out_14_2_110 (protein)
chain: AEEKLKKATKETLATLKEAIKLAKELKKEVKKDPSKKEEARKKLFEAHDKAADAVGKLAKLIEENKELRELNKKATKEVDKAITEYTKAALEALEEIEKA
B25: usp_38_diff_out_14_2_104 (protein)
chain: AKATIEAATAAALKAIDDGKKRLEELTKKVKEDPSKAEEAREEILAVWDEVGDAVGALAATLRANPAERATNKAATAEVNKALTEFTKKALEALEVAEEA
B26: usp_38_diff_out_14_2_108 (protein)
chain: AADKIKAATDATLAALEAAIAKAKELKERVKKDPSLAEEARKELFEAWDAVGDKVGALAKLLEENKAERATNKKATAEVNKALTEYTKAVLEALEEIAKA
B27: usp_38_diff_out_14_2_118 (protein)
chain: GEEELKEKKKATLATLDDAIAKAKALEAAVKADPSIAEQARAELRKAWDAAADAVGELERLIREHPEHRELNKEAIKEVNEKLTELTEALLAALQTIAEA
B28: usp_38_diff_out_14_2_79 (protein)
chain: MEEKAKEVLKKLEEKTKEVKKVTEELEKALSGSKEEIEKAVEKAFKVLDEAGKVSAEAEEVRRENPKFRAEFKKAFKELDKELSKLSKAILEALEKIAEL
B29: usp_38_diff_out_14_2_107 (protein)
chain: AKEEIKKKTEETLKALDEAIKAAKKLKEEVKKDPSLAEKARKELFKLWDEVGDKVGELAKLLEENKEERETNKEAVEKVNEALTKFTKAVLEALEEIEKA
B30: usp_38_diff_out_14_2_113 (protein)
chain: AEEELKKAAEKTLKVLDEAIKNLKALKKKVEADPSKAEEATKEAFAAWDKAADAVGELNKLIEANREHRAERKEVTEKVNKKITELTDALTELLTAAAEA
B31: usp_38_diff_out_14_2_105 (protein)
chain: GEEEIKKATDKTLKKLEEATKKFKELKEKVKKDPSLAEEARKEAFKAWDEAGDAVGALAKLIEENKEHRATNKEATEKVNKALTEYTKAVLELLEEIAEA
B32: usp_38_diff_out_14_2_109 (protein)
chain: KEEELKKKKEETLKKLDEAIKKAKELKEEVKKDPSKKEEAFKELFEKHDEAADAVGELNKLILENKELRELNKEVTEEVNKKITEYTEAVLEALEEIAEA

Biological target: T1, USP38, Q8NB14
Assay: median log2 fold change of GCK-ALFA target abundance (FLAG IP / Myc IP barcode read proportion) (log2 ratio); each designed protein is fused to an ALFA-tag nanobody in HEK293 cells to bring the named protein to FLAG-tagged glucokinase (GCK); Myc marks an untargeted standard; higher = target protein stabilised (more abundant)
Settings: target protein: 3xFLAG-MCP-GCK-ALFA reporter; HEK293 landing pad (RPLP)
How it was run: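 HEK293 landing-pad cells received a recombined binder library fused to the ALFA nanobody and were induced with 2 μg mL^−1 doxycycline, then transfected with a plasmid encoding a FLAG-tagged target and a Myc-tagged standard. Lysates were collected after 48 h for anti-FLAG and anti-Myc immunoprecipitation, and the circular RNA barcodes were reverse transcribed, amplified and sequenced. Target abundance for each binder is the median log2 ratio of FLAG to Myc barcode read proportions. Barcodes had to reach a proportion of at least 10^−7 in both replicates, each binder needed at least 3 barcodes per replicate, a pseudocount of 10^−6 was applied, and the two replicates were pooled.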

Binder	median log2 fold change
B1	0.219
B2	-0.132
B3	-0.469
B4	-0.0129
B5	-0.395
B6	0.0029
B7	-0.197
B8	-0.64
B9	-0.239
B10	0.213
B11	-0.246
B12	-0.785
B13	0.0138
B14	-0.0527
B15	-0.56
B16	-0.0949

Binder	median log2 fold change
B17	-0.186
B18	0.124
B19	-0.172
B20	-0.429
B21	0.136
B22	-0.23
B23	-0.611
B24	-0.599
B25	0.0445
B26	-0.78
B27	-0.0211
B28	-0.624
B29	-0.442
B30	-0.258
B31	-0.792
B32	-0.1
